Assay results taken from PubChem BioAssay AID1159580 (chemical genetic matrix, 2015).
Values joined by “and” are separate entries in the source; they are usually repeats but may differ in a detail not shown here. Equal entries are not always repeated. The whole screen tested about 5,500 compounds, of which about 2,000 (36%) were called active. Inconclusive results (about 18%) are left out. Rule as the data show it: active = normalized growth mostly below about 0.91 (no sharp cut-off); inconclusive = no clear call, values can overlap the other calls; inactive = mostly above about 0.92. The list shows a part of the results.

Test: chemical genetic growth profiling, strain panel (AID 1159580);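 also: tested at 20 µM; growth read once vehicle control cultures reached saturation at 30 °C; 1 = growth at the plate median or of vehicle wells; lower values mean less growth of the strain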
Conditions: S. cerevisiae deletion strains, growth OD

Measured: normalized growth

Nc1ncn([C@@H]2O[C@H](CO)[C@@H](O)[C@H]2O)c(=O)n1
inactive: locus YAL021C, strain ccr4, stronger effect = lower value 1.01 | locus YAL026C, strain drs2, stronger effect = lower value 0.998 | locus YAL030W, strain snc1, stronger effect = lower value 0.996 | locus YBL061C, strain skt5, stronger effect = lower value 0.987 | locus YBR009C, strain hhf1, stronger effect = lower value 0.992 | locus YBR021W, strain FUR4, stronger effect = lower value 0.999 | locus YBR023C, strain chs3, stronger effect = lower value 1 | locus YBR171W, strain sec66, stronger effect = lower value 0.962 | locus YBR229C, strain ROT2, stronger effect = lower value 1.01 | locus YBR231C, strain swc5, stronger effect = lower value 0.973 | locus YBR279W, strain paf1, stronger effect = lower value 0.995 | locus YCL011C, strain gbp2, stronger effect = lower value 1.01 | locus YCL016C, strain dcc1, stronger effect = lower value 0.987 | locus YCL029C, strain bik1, stronger effect = lower value 1 | locus YCL061C, strain MRC1, stronger effect = lower value 0.989 | locus YCL069W, strain vba3, stronger effect = lower value 0.979 | locus YCR088W, strain abp1, stronger effect = lower value 0.996 | locus YDL005C, strain med2, stronger effect = lower value 0.972 | locus YDL035C, strain GPR1, stronger effect = lower value 1.02 | locus YDL040C, strain nat1, stronger effect = lower value 0.981 | locus YDL074C, strain BRE1, stronger effect = lower value 1.03 | locus YDL101C, strain DUN1, stronger effect = lower value 1.01 | locus YDL134C, strain PPH21, stronger effect = lower value 1.01 | locus YDL185W, strain tfp1, stronger effect = lower value 0.99 | locus YDL192W, strain arf1, stronger effect = lower value 0.994 | locus YDR001C, strain nth1, stronger effect = lower value 0.984 | locus YDR069C, strain doa4, stronger effect = lower value 0.976 | locus YDR101C, strain arx1, stronger effect = lower value 0.996 | locus YDR137W, strain rgp1, stronger effect = lower value 1 | locus YDR159W, strain sac3, stronger effect = lower value 1 | locus YDR162C, strain NBP2, stronger effect = lower value 1.01 | locus YDR195W, strain ref2 0.91 | locus YDR297W, strain sur2, stronger effect = lower value 0.993 | locus YDR318W, strain mcm21, stronger effect = lower value 0.999 | locus YDR334W, strain swr1, stronger effect = lower value 0.989 | locus YDR335W, strain msn5, stronger effect = lower value 0.98 | locus YDR388W, stronger effect = lower value 0.997 | locus YDR392W, strain spt3, stronger effect = lower value 1.02 | locus YDR502C, strain sam2, stronger effect = lower value 1.01 | locus YEL003W, strain gim4, stronger effect = lower value 0.982 | locus YEL037C, strain rad23, stronger effect = lower value 0.992 | locus YEL061C, strain CIN8 (second series), stronger effect = lower value 0.986 | locus YEL061C, strain CIN8, stronger effect = lower value 1.01 | locus YER015W, strain faa2, stronger effect = lower value 0.99 | locus YER016W, strain bim1, stronger effect = lower value 1.01 | locus YER110C, stronger effect = lower value 1.01 | locus YER111C, strain swi4, stronger effect = lower value 0.959 | locus YER155C, strain BEM2 (second series), stronger effect = lower value 0.978 | locus YER155C, strain BEM2, stronger effect = lower value 1.01 | locus YER167W, strain BCK2, stronger effect = lower value 0.996 | locus YFR010W, strain ubp6, stronger effect = lower value 0.983 | locus YGL078C, strain dbp3, stronger effect = lower value 0.992 | locus YGL086W, strain mad1, stronger effect = lower value 1 | locus YGL167C, strain pmr1, stronger effect = lower value 0.987 | locus YGL173C, strain kem1, stronger effect = lower value 0.971 | locus YGL227W, strain vid30, stronger effect = lower value 0.983 | locus YGL240W, strain doc1, stronger effect = lower value 0.951 | locus YGL248W, strain PDE1, stronger effect = lower value 1.02 | locus YGL253W, strain hxk2, stronger effect = lower value 0.989 | locus YGR078C, strain PAC10, stronger effect = lower value 1.03 | locus YGR135W, strain pre9, stronger effect = lower value 0.99 | locus YGR229C, strain SMI1, stronger effect = lower value 1.02 | locus YGR252W, strain gcn5, stronger effect = lower value 0.962 | locus YHR013C, strain ard1, stronger effect = lower value 0.979 | locus YHR027C, strain rpn1, stronger effect = lower value 0.994 | locus YHR030C, strain SLT2, stronger effect = lower value 1.01 and 0.98 | locus YHR079C, strain IRE1 (second series), stronger effect = lower value 0.989 | locus YHR079C, strain IRE1, stronger effect = lower value 0.997 | locus YHR094C, strain hxt1, stronger effect = lower value 0.987 | locus YHR129C, strain ARP1, stronger effect = lower value 1.01 | locus YHR142W, strain chs7, stronger effect = lower value 0.974 | locus YHR200W, strain rpn10, stronger effect = lower value 0.993 | locus YIL066C, strain RNR3, stronger effect = lower value 1.02 | locus YIL073C, strain SPO22, stronger effect = lower value 0.973 | locus YIL125W, strain kgd1, stronger effect = lower value 0.997 | locus YIR030C, strain dcg1, stronger effect = lower value 1 | locus YJL092W, strain hpr5, stronger effect = lower value 0.984 | locus YJL095W, strain BCK1 (second series), stronger effect = lower value 0.972 | locus YJL095W, strain BCK1, stronger effect = lower value 1.03 and 0.98 | locus YJL115W, strain asf1, stronger effect = lower value 0.97 | locus YJL129C, strain trk1, stronger effect = lower value 0.966 | locus YJL134W, strain LCB3, stronger effect = lower value 1 | locus YJL154C, strain vps35, stronger effect = lower value 0.981 | locus YJL164C, strain tpk1, stronger effect = lower value 0.996 | locus YJL166W, strain qcr8, stronger effect = lower value 0.973 | locus YJL168C, strain set2, stronger effect = lower value 0.995 | locus YJL187C, strain SWE1 (second series), stronger effect = lower value 1.03 | locus YJL187C, strain SWE1, stronger effect = lower value 0.983 | locus YJR043C, strain POL32, stronger effect = lower value 1.01
